Assay results taken from the supplement of paper PMC12669032.
Values without a mark were called inactive.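 Rule for the calls: active = AUC reduced over 20% with Padj below 0.05 in at least 2 of 3 replicates; inactive = otherwise.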

Columns and labels:
[1] = tested on: Roseburia intestinalis; assay: growth AUC relative to DMSO control (median of replicates) (fraction); higher = more growth (less inhibition), active = hit call of the paper; conditions: 20 µM; 24 h
Outline: (§1)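 Three biological replicates, each grown on a separate day, were combined as a median for every value. In each, a gut bacterial monoculture in mGAM started at OD600 0.05 and grew anaerobically at 37 °C with 20 µM compound (1% DMSO), with OD600 read hourly over 24 h. Area under the growth curve was normalised against the plate median of solvent-only wells, or against row and column medians on the industrial chemical plate, after the minimum OD was set to 0.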

[2] = tested on: Streptococcus salivarius; assay: as above; conditions: 20 µM; 24 h
Outline: as §1

Row | Structure (SMILES) | growth AUC [1] | growth AUC [2]
1 | CCN(CC)C(=O)SCc1ccc(Cl)cc1 | 0.983 | 0.986
2 | CCc1nn(C)c(C(=O)NCc2ccc(Oc3ccc(C)cc3)cc2)c1Cl | 0.924 | 0.986
3 | CC(C)N1C(=O)c2ccccc2NS1(=O)=O | 1 | 0.978
4 | CCOP(=S)(OCC)SCSC(C)(C)C | 0.951 | 0.996
5 | CO/N=C(/C(=O)OC)c1ccccc1CO/N=C(\C)c1cccc(C(F)(F)F)c1 | 1.06 | 0.998
6 | Clc1cc(Cl)nc(-c2ccccc2)n1 | 0.956 | 0.99
7 | Cc1ccn2nc(S(=O)(=O)Nc3c(F)cccc3F)nc2n1 | 0.997 | 0.965
8 | COc1c(Cl)ccc(Cl)c1Cl | 1.01 | 0.952
9 | COC(=O)c1ccccc1S(=O)(=O)NC(=O)Nc1nc(C)cc(C)n1 | 0.944 | 0.982
10 | COC(=O)COc1ccc(Cl)cc1Cl | 0.943 | 0.937
11 | O=[N+]([O-])c1cc(Cl)ccc1Cl | 0.931 | 0.981
